Measurements from the antibiotic and cytotoxicity screens of Wong et al. (2023).
Among all 39,000 compounds or so, about 1,500 (3.8%) were called active. Many of the other results were omitted from the sample, so actives are more common in it than they were.

The compounds below were run on HSkMC (human skeletal muscle cells) (assay: cytotoxicity call (relative viability < 0.9)). Conditions: 10 µM.

SMILES	cytotoxicity call
CC(C)NC(=O)Nc1ccc2c(c1)C(=O)N([C@H](C)CO)C[C@H](C)[C@H](CN(C)S(=O)(=O)c1cn(C)cn1)OCCCC[C@H](C)O2	inactive
COc1ccc(S(=O)(=O)N(C)C[C@H]2OCc3cnnn3CCCC(=O)N([C@H](C)CO)C[C@@H]2C)cc1	inactive
C[C@@H]1CN([C@@H](C)CO)C(=O)c2cc(NS(=O)(=O)c3cccs3)ccc2O[C@@H](C)CCCCO[C@@H]1CN(C)Cc1ccccc1	inactive
Cc1ccc(S(=O)(=O)N(C)C[C@H]2Oc3ccc(NC(=O)Cn4cnnn4)cc3CC(=O)N([C@H](C)CO)C[C@@H]2C)cc1	inactive
COc1ccc([Si](C)(C)[C@@H]2[C@@H](CCO)O[C@]3(C(=O)N(Cc4ccc(N5C(=O)c6cccc7cccc5c67)cc4)c4ccccc43)[C@H]2C)cc1	inactive
COc1ccc(NC(=O)Nc2ccc3c(c2)C(=O)N([C@@H](C)CO)C[C@@H](C)[C@H](CN(C)S(=O)(=O)c2ccc(F)cc2)OCCCC[C@@H](C)O3)cc1	inactive
O=C(CCCCC(=O)N/N=C/c1cc[n+]([O-])cc1)NO	inactive
CC(=O)N1[C@H](CNC(=O)CN2CCOCC2)[C@@H](c2ccccc2)[C@@H]1CO	inactive
Cc1noc(C)c1S(=O)(=O)Nc1ccc2c(c1)CC(=O)N([C@@H](C)CO)C[C@@H](C)[C@@H](CN(C)S(=O)(=O)c1ccccc1)O2	inactive
COc1ccc(NC(=O)N(C)C[C@@H]2OCc3cnnn3CCCC(=O)N([C@H](C)CO)C[C@@H]2C)c(OC)c1	inactive
COc1ccc(CN(C)C[C@H]2OCCCC[C@H](C)Oc3ccc(NC(=O)Nc4ccccc4)cc3C(=O)N([C@@H](C)CO)C[C@@H]2C)cc1	inactive
COc1ccc(S(=O)(=O)Nc2cccc3c2O[C@@H](CN(C)CC2CC2)[C@@H](C)CN([C@H](C)CO)C3=O)cc1	inactive
C[C@H]1CN([C@@H](C)CO)C(=O)Cc2cc(NS(C)(=O)=O)ccc2O[C@H]1CN(C)Cc1ccc(C(F)(F)F)cc1	inactive
C[C@@H]1CN([C@H](C)CO)C(=O)c2cc(NC(=O)Nc3ccc4c(c3)OCO4)ccc2O[C@@H](C)CCCCO[C@H]1CN(C)Cc1ccccc1	inactive
C[C@H](CO)N1C[C@H](C)[C@@H](CN(C)S(=O)(=O)c2cccs2)OCCCC[C@H](C)Oc2ccc(NS(=O)(=O)c3ccc(Cl)cc3)cc2C1=O	inactive
Cl.Clc1ccc2c(c1)CCc1cccnc1C2=C1CCNCC1	inactive
C[C@@H]1CCCCO[C@@H](CN(C)Cc2ccc(Cl)c(Cl)c2)[C@H](C)CN([C@@H](C)CO)C(=O)c2cc(NS(=O)(=O)c3ccc(Cl)cc3)ccc2O1	active
C[C@@H]1CN([C@H](C)CO)C(=O)c2cc(NC(=O)Nc3ccccc3)ccc2O[C@@H](C)CCCCO[C@@H]1CN(C)Cc1ccc(C(F)(F)F)cc1	inactive
COc1cccc(S(=O)(=O)Nc2ccc3c(c2)[C@H]2C[C@@H](CC(=O)NCc4ccccc4F)O[C@@H](CO)[C@H]2O3)c1	inactive
COc1ccccc1C#Cc1cnc2c(c1)C(=O)N([C@H](C)CO)C[C@@H](C)[C@@H](CN(C)S(=O)(=O)c1cn(C)cn1)O2	inactive
Cc1noc(C)c1NC(=O)Nc1ccc2c(c1)C(=O)N([C@H](C)CO)C[C@@H](C)[C@H](CN(C)Cc1ccc(C(=O)O)cc1)OCCCC[C@@H](C)O2	inactive
C[C@@H]1CN([C@@H](C)CO)C(=O)c2cc(NC(=O)NC3CCCCC3)ccc2O[C@@H](C)CCCCO[C@H]1CN(C)C(=O)Cc1ccccc1	inactive
C[C@H](CO)N1C[C@H](C)[C@H](CN(C)C(=O)Nc2cccc3ccccc23)OCCCC[C@H](C)Oc2ccc(NS(=O)(=O)c3cn(C)cn3)cc2C1=O	inactive

SMILES	cytotoxicity call
Cc1coc2c1C(=O)C(=O)c1c-2ccc2c1CCCC2(C)C	active
C[C@@H]1CN([C@H](C)CO)C(=O)c2cc(NC(=O)Cc3cn(C)c4ccccc34)ccc2O[C@H]1CN(C)Cc1ccc(Oc2ccccc2)cc1	inactive
C[C@H]1CN([C@@H](C)CO)C(=O)Cc2cc(NC(=O)c3ccncc3)ccc2O[C@@H]1CN(C)S(=O)(=O)c1ccc(Cl)cc1	inactive
Cc1ccc(-c2ccc3c(c2)O[C@@H](CN(C)C(=O)Nc2ccc(C(F)(F)F)cc2)[C@@H](C)CN([C@@H](C)CO)S3(=O)=O)cc1	inactive
Cc1noc(C)c1NC(=O)Nc1ccc2c(c1)C(=O)N([C@@H](C)CO)C[C@@H](C)[C@@H](CN(C)C(=O)NC(C)C)O2	inactive
COc1ccc([Si](C)(C)[C@@H]2[C@@H](CCn3cc(CCO)nn3)O[C@]3(C(=O)N(Cc4cccc(N5C(=O)c6cccc7cccc5c67)c4)c4ccccc43)[C@H]2C)cc1	active
C=CC[C@@H](CC(=O)N[C@H](CO)Cc1ccccc1)C(=O)N[C@H](COC(=O)[C@@H](CC=C)Cc1ccc(F)cc1)Cc1c[nH]c2ccccc12	inactive
CC(C)NC(=O)N(C)C[C@H]1Oc2c(NS(=O)(=O)c3ccc(Cl)cc3)cccc2C(=O)N([C@@H](C)CO)C[C@@H]1C	inactive
COc1cccc(CNC(=O)C[C@H]2C=C[C@H](NC(=O)C3CCOCC3)[C@@H](CO)O2)c1	inactive
C[C@@H]1CN([C@H](C)CO)C(=O)c2cc(NC(=O)Nc3ccc4c(c3)OCO4)ccc2O[C@@H](C)CCCCO[C@@H]1CN(C)Cc1ccc(C(F)(F)F)cc1	inactive
C[C@@H]1CN([C@H](C)CO)C(=O)c2cccc(NC(=O)Nc3cccc4ccccc34)c2O[C@@H]1CN(C)S(=O)(=O)c1ccc(Cl)cc1	active
C[C@@H]1CN([C@@H](C)CO)C(=O)c2cc(NC(=O)CCC(F)(F)F)ccc2O[C@@H](C)CCCCO[C@@H]1CN(C)S(=O)(=O)c1ccc(F)cc1	inactive
Cc1noc(C)c1S(=O)(=O)Nc1ccc2c(c1)C(=O)N([C@H](C)CO)C[C@@H](C)[C@H](CN(C)S(=O)(=O)c1cn(C)cn1)OCCCC[C@@H](C)O2	inactive
C[C@@H]1O[C@H](O)[C@@H](F)[C@H](O)[C@@H]1O	inactive
COc1ccc(CN(C)C[C@@H]2OCCCC[C@H](C)Oc3ccc(NC(=O)c4ccccc4)cc3C(=O)N([C@H](C)CO)C[C@H]2C)cc1	inactive
C[C@H]1CCCCO[C@H](CN(C)CC2CCCCC2)[C@@H](C)CN([C@@H](C)CO)C(=O)c2cc(NC(=O)Nc3ccccc3)ccc2O1	inactive
CN1C[C@H](O)COC[C@@H]2O[C@@H](CC(=O)N3CCN(c4ccccc4)CC3)CC[C@H]21	inactive
C[C@@H]1CCCCO[C@H](CN(C)C(=O)CCC(F)(F)F)[C@H](C)CN([C@@H](C)CO)C(=O)c2cc(NC(=O)Nc3ccc4c(c3)OCO4)ccc2O1	inactive
C[C@@H]1CCCCO[C@H](CN(C)Cc2ccc(C(F)(F)F)cc2)[C@H](C)CN([C@H](C)CO)C(=O)c2cc(NS(=O)(=O)c3ccc(Cl)cc3)ccc2O1	inactive
C[C@H]1CN([C@@H](C)CO)C(=O)c2cccc(NC(=O)Nc3ccccc3)c2O[C@H]1CN(C)Cc1ccc(Cl)c(Cl)c1	inactive
CCCNC(=O)N1C[C@@H](C)[C@@H](OC)CN(C)C(=O)c2ccc(NS(=O)(=O)CC(F)(F)F)cc2OC[C@@H]1C	inactive
C[C@@H]1CCCCO[C@H](CN(C)C(=O)Cc2ccccc2)[C@H](C)CN([C@H](C)CO)C(=O)c2cc(NS(=O)(=O)c3cccs3)ccc2O1	inactive
C[C@H](CO)N1C[C@H](C)[C@H](CN(C)Cc2ccccc2)Oc2c(NC(=O)Nc3ccc(C(F)(F)F)cc3)cccc2C1=O	inactive

SMILES	cytotoxicity call
C[C@@H]1CN([C@H](C)CO)C(=O)Cc2cc(NC(=O)Nc3cccc4ccccc34)ccc2O[C@H]1CN(C)Cc1ccc(-c2ccccc2)cc1	inactive
Cc1noc(C)c1S(=O)(=O)N(C)C[C@H]1Oc2ccc(NS(C)(=O)=O)cc2CC(=O)N([C@@H](C)CO)C[C@H]1C	inactive
Cc1noc(C)c1S(=O)(=O)Nc1ccc2c(c1)C(=O)N([C@@H](C)CO)C[C@@H](C)[C@H](CN(C)C(=O)NC(C)C)O2	inactive
C[C@H](CO)N1C[C@H](C)[C@@H](CN(C)Cc2ccc(Oc3ccccc3)cc2)Oc2ccc(NC(=O)Nc3ccc(F)cc3)cc2C1=O	inactive
C[C@@H]1CN([C@H](C)CO)C(=O)c2cc(C#Cc3ccccc3F)cnc2O[C@@H]1CN(C)C(=O)Cc1ccncc1	inactive
COC(=O)C1(C)CCCC2(C)c3ccc(O)c(C(C)C)c3CCC12 (stereo not drawn)	active
C[C@H]1CN([C@@H](C)CO)C(=O)c2cccc(NS(=O)(=O)c3ccc(Cl)cc3)c2O[C@H]1CN(C)C(=O)Nc1ccc(C(F)(F)F)cc1	active
C[C@@H]1CN([C@@H](C)CO)C(=O)c2cccc(NS(=O)(=O)c3cccs3)c2O[C@H]1CN(C)C(=O)Nc1cccc2ccccc12	inactive
Cc1noc(C)c1NC(=O)Nc1ccc2c(c1)C(=O)N([C@@H](C)CO)C[C@@H](C)[C@H](CN(C)C(=O)Nc1cccc3ccccc13)OCCCC[C@@H](C)O2	active
C[C@@H]1CCCCO[C@H](CN(C)C(=O)Nc2cccc3ccccc23)[C@@H](C)CN([C@H](C)CO)C(=O)c2cc(NS(=O)(=O)c3ccc(Cl)cc3)ccc2O1	active
COC1C(OC(N)=O)C(O)C(Oc2ccc3c([O-])c(NC(=O)c4ccc(O)c(CC=C(C)C)c4)c(=O)oc3c2C)OC1(C)C.[Na+] (stereo not drawn)	inactive
CCC(=O)Nc1ccc(Cl)cc1	inactive
COc1ccc(NC(=O)Nc2ccc3c(c2)C(=O)N([C@H](C)CO)C[C@@H](C)[C@@H](CN(C)Cc2ccc(C(F)(F)F)cc2)OCCCC[C@@H](C)O3)cc1	active
COc1ccc(NC(=O)Nc2ccc3c(c2)CC(=O)N([C@@H](C)CO)C[C@@H](C)[C@H](CN(C)Cc2ccc(-c4ccccc4)cc2)O3)cc1	inactive
CCCCCCCCCCCCCCCC(=O)OCC(NC(=O)C(Cl)Cl)C(O)c1ccc([N+](=O)[O-])cc1 (stereo not drawn)	inactive
C[C@H](CO)N1C[C@H](C)[C@H](CN(C)C(=O)Nc2ccc(F)cc2)Oc2c(NC(=O)Nc3ccc(C(F)(F)F)cc3)cccc2C1=O	active
COc1ccc(-n2nc(CCC(=O)N(C)O)cc2-c2ccc(Cl)cc2)cc1	inactive
COc1ccc(NC(=O)Nc2ccc3c(c2)C(=O)N([C@@H](C)CO)C[C@H](C)[C@@H](CN(C)Cc2ccc(-c4ccccc4)cc2)O3)cc1	active
C/C=C1\[C@@H](O[C@H]2O[C@@H](CO)[C@@H](O)[C@@H](O)[C@@H]2O)OC=C(C(=O)OC)[C@H]1CC(=O)OC[C@H]1[C@H](C)[C@H](OC(=O)C[C@@H]2C(C(=O)OC)=CO[C@H](O[C@H]3O[C@@H](CO)[C@@H](O)[C@@H](O)[C@@H]3O)/C2=C\C)C[C@@H]1[C@H](CO)COC(=O)C[C@@H]1C(C(=O)OC)=CO[C@@H](O[C@H]2O[C@@H](CO)[C@@H](O)[C@@H](O)[C@@H]2O)/C1=C\C	inactive
C[C@H](CO)N1C[C@H](C)[C@H](CN(C)C(=O)NC2CCCCC2)OCCCC[C@H](C)Oc2ccc(NC(=O)Nc3ccc(C(F)(F)F)cc3)cc2C1=O	inactive
C[C@H](CO)N1C[C@H](C)[C@H](CN(C)C(=O)C2CCCCC2)OCCCC[C@H](C)Oc2ccc(NC(=O)Nc3ccc4c(c3)OCO4)cc2C1=O	inactive
COc1ccc2c3c([nH]c2c1)[C@H](CO)N(Cc1ccc(cc1)Cl)C[C@]13CCN(CC1)Cc1nccs1	inactive
